Test systems include NCI-H23 lung; NCI-H226 lung; NCI-H322M lung; HOP-62 NSCLC; NCI-H460 lung; HOP-92 NSCLC; NCI-H522 lung; A549/ATCC NSCLC; 786-0 renal; COLO 205 colon; DU-145 prostate; K-562 leukemia; MALME-3M melanoma; MDA-MB-231 breast; RXF 393 renal; SF-268 CNS; SF-295 CNS; SF-539 CNS; UACC-257 melanoma; M14 melanoma.
Test in all cases: NCI-60 one-dose screen, 48 h (100 = growth as untreated, 0 = no growth, -100 = all killed)
Holding throughout (details): 10 µM unless noted

Compounds without any hit were thinned out: in the full panel of roughly 83,000, 20% have a hit.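 Negative percent growth values reflect cell death: -40 means 40% of the cells present at the start died, and -100 means all died.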 Values without a mark were called inactive. Activity calls are given as the source filed them. The calls were made as follows: active = growth percent below 10; inactive = the rest.

We go through 8 compounds from PubChem BioAssay (NCI).

Turning to `Cc1c(O)cc(-c2cnc(N/N=C/c3ccccc3)s2)c(O)c1C`, the growth in the assay on NCI-H23 lung is 97.7%; in the assay with NCI-H226 lung it was 92.4%; in the assay with NCI-H322M lung, 97.6%; with HOP-62 NSCLC, 107%; in the assay on NCI-H460 lung, 102%; with HOP-92 NSCLC, 92.6%. The growth in the assay on NCI-H522 lung was 82.3%; with A549/ATCC NSCLC it was 94.1%; in the assay with 786-0 renal, 117%; with COLO 205 colon it was 111%; with DU-145 prostate, 105%; with K-562 leukemia it was 89.9%. For the same compound, the growth is 107% in the assay on MALME-3M melanoma; 101% in the assay with MDA-MB-231 breast; 102% in the assay on RXF 393 renal; 91.6% with SF-268 CNS; 103% with SF-295 CNS; 100% in the assay with SF-539 CNS. For the same compound, the values for the growth in the assay on UACC-257 melanoma and with M14 melanoma were 95.5% and 95.9%, respectively.
Turning to `O=C(Nc1ccc(Oc2cccc(Cl)c2)c(Cl)c1)c1cccnn1`, the growth in the assay on NCI-H23 lung was 84.1%; in the assay on NCI-H226 lung, 78.8%; in the assay with NCI-H322M lung it was 93.9%; with HOP-62 NSCLC, 101%; in the assay with NCI-H460 lung, 99.8%; in the assay with HOP-92 NSCLC it was 84.4%. Further, the growth in the assay with NCI-H522 lung was 73.6%; in the assay on A549/ATCC NSCLC it was 75.3%; with 786-0 renal, 77.4%; in the assay on COLO 205 colon it was 106%; in the assay with DU-145 prostate, 86.3%; in the assay on K-562 leukemia, 77%. The growth in the assay with MALME-3M melanoma is 104%; in the assay with MDA-MB-231 breast, 95.5%; in the assay with RXF 393 renal it was 90.3%; in the assay with SF-268 CNS, 83.9%; with SF-295 CNS, 82.2%; with SF-539 CNS it was 95.3%. Further, the growth is 104% in the assay on UACC-257 melanoma and 92.8% in the assay on M14 melanoma.
Turning to `CCCCn1c(NC(C)=O)c(S(=O)(=O)c2ccccc2)c2nc3ccccc3nc21`, the growth was 94% with NCI-H23 lung; 92.5% with NCI-H226 lung; 105% with NCI-H322M lung; 173% in the assay with HOP-62 NSCLC; 110% in the assay with NCI-H460 lung; 4.95% (active) in the assay with HOP-92 NSCLC. Besides, the growth with NCI-H522 lung was 94.9%; in the assay on A549/ATCC NSCLC, 97.1%; in the assay with 786-0 renal, 105%; in the assay with COLO 205 colon it was 127%; in the assay with DU-145 prostate, 104%; in the assay with K-562 leukemia, 69.3%. For the same compound, the growth is 98.9% with MALME-3M melanoma; 109% in the assay on MDA-MB-231 breast; 86.8% in the assay on RXF 393 renal; 96.7% in the assay with SF-268 CNS; 111% in the assay on SF-295 CNS; 97.6% in the assay with SF-539 CNS. The growth with UACC-257 melanoma is 99.6%; in the assay with M14 melanoma it was 106%.
Take `CN1C(=O)/C(=C/c2ccc(C(=O)Nc3ncc(Cc4cc(Cl)ccc4Cl)s3)cc2)SC1=S`: the growth with NCI-H23 lung was 67.6%; with NCI-H226 lung, 68.5%; with NCI-H322M lung, 76.7%; with HOP-62 NSCLC, 72.4%; in the assay on NCI-H460 lung it was 73.7%; in the assay with HOP-92 NSCLC it was 50.2%. Also, the growth in the assay on NCI-H522 lung was 62.5%; in the assay with A549/ATCC NSCLC, 73.3%; with 786-0 renal, 87.9%; in the assay with COLO 205 colon, 89.2%; in the assay on DU-145 prostate, 73.7%; in the assay on K-562 leukemia, 54.7%. Also, the growth with MALME-3M melanoma was 69.4%; in the assay with MDA-MB-231 breast, 75.7%; in the assay with RXF 393 renal it was 60.1%; in the assay with SF-268 CNS, 71%; in the assay with SF-295 CNS it was 65.8%; in the assay on SF-539 CNS, 79.8%. Further, the growth is 91.8% with UACC-257 melanoma and 46.5% with M14 melanoma.
Regarding `O=CCCCOCc1ccccc1`, the growth with NCI-H23 lung was 96.4%; with NCI-H226 lung, 96.5%; with NCI-H322M lung, 110%; in the assay with HOP-62 NSCLC it was 93.2%; with NCI-H460 lung, 107%; in the assay with HOP-92 NSCLC, 90.6%. Further, the growth in the assay with NCI-H522 lung is 88.5%; with A549/ATCC NSCLC, 95.3%; in the assay on 786-0 renal, 98.4%; in the assay on COLO 205 colon it was 109%; in the assay with DU-145 prostate, 102%; in the assay on K-562 leukemia, 104%. For the same compound, the growth was 95.8% in the assay on MALME-3M melanoma; 101% in the assay on MDA-MB-231 breast; 113% in the assay on RXF 393 renal; 103% with SF-268 CNS; 95.1% with SF-295 CNS; 101% in the assay on SF-539 CNS. The growth in the assay with UACC-257 melanoma is 103%; in the assay on M14 melanoma, 96.4%.
On to `CS(=O)/C(C#N)=C\C=C\c1cccc(Cl)c1` (stereo not given), for which the growth in the assay on NCI-H23 lung is -7.77% (active); in the assay on NCI-H226 lung, 36.1%; in the assay with NCI-H322M lung, 24.1%; with HOP-62 NSCLC, 17.1%; in the assay on NCI-H460 lung, 3.71% (active); in the assay with HOP-92 NSCLC, -5.77% (active). Moreover, the growth was -9.88% (active) with NCI-H522 lung; 20% in the assay on A549/ATCC NSCLC; 19.2% with 786-0 renal; -22% (active) in the assay with COLO 205 colon; 23.1% with DU-145 prostate; 10.3% with K-562 leukemia. In addition, the growth is 34.7% with MALME-3M melanoma; 40.6% with MDA-MB-231 breast; 49.5% in the assay with RXF 393 renal; 17.2% with SF-268 CNS; 32.5% in the assay with SF-295 CNS; 17.7% in the assay with SF-539 CNS. The growth was 31.9% in the assay with UACC-257 melanoma and -3.44% (active) in the assay with M14 melanoma.
For `O=C(/C=C/c1cccc(Oc2ccccc2)c1)c1ccc(Nc2nc(Nc3ccc(F)cc3)nc(Nc3ccc(Cl)cc3)n2)cc1`, the growth with NCI-H23 lung is 77.1%; in the assay on NCI-H226 lung, 113%; in the assay with NCI-H322M lung, 93.8%; in the assay on HOP-62 NSCLC it was 104%; with NCI-H460 lung it was 108%; in the assay with HOP-92 NSCLC, -6.77% (active). Further, the growth in the assay on NCI-H522 lung is 109%; in the assay on A549/ATCC NSCLC, 90.2%; in the assay on 786-0 renal, 96.1%; in the assay on COLO 205 colon it was 103%; in the assay with DU-145 prostate it was 117%; in the assay with K-562 leukemia, 11.5%. The growth was 90.4% in the assay with MALME-3M melanoma; 108% in the assay on MDA-MB-231 breast; 96.6% in the assay with RXF 393 renal; 99.9% in the assay on SF-268 CNS; 104% in the assay on SF-295 CNS; 116% with SF-539 CNS. For the same compound, the figures for the growth in the assay with UACC-257 melanoma and in the assay with M14 melanoma were 109% and 106%, respectively.
Turning to `C=C(C)[C@@H]1CC[C@]2(COC3CCCCO3)CC[C@]3(C)[C@H](CC[C@@H]4[C@@]5(C)C=C(C=O)C(=O)C(C)(C)[C@@H]5CC[C@]43C)[C@@H]12` (stereo not given in full), the growth in the assay on NCI-H23 lung was -58.9% (active); with NCI-H226 lung it was 1.68% (active); in the assay with NCI-H322M lung, 8.97% (active); with HOP-62 NSCLC it was -68% (active); in the assay with NCI-H460 lung, -47.2% (active); with HOP-92 NSCLC, -91.6% (active). For the same compound, the growth in the assay on NCI-H522 lung is -75% (active); with A549/ATCC NSCLC, -63.5% (active); in the assay on 786-0 renal, -86.2% (active); in the assay on COLO 205 colon it was -32% (active); in the assay on DU-145 prostate, -94.3% (active); in the assay on K-562 leukemia, -24.9% (active). For the same compound, the growth is -75.4% (active) in the assay on MALME-3M melanoma; -37.7% (active) in the assay with MDA-MB-231 breast; -85.7% (active) in the assay with RXF 393 renal; -67.1% (active) in the assay with SF-268 CNS; -95.5% (active) with SF-295 CNS; -74.3% (active) in the assay on SF-539 CNS. Also, the growth in the assay on UACC-257 melanoma is -28.5% (active); in the assay on M14 melanoma, -62.9% (active).
